# Test results reported in PubChem BioAssay.
# The source made the active and inactive calls.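 Rule for the calls, unless noted: active = fluorescence slope after compound addition differing from the mean of all screened samples at 99.7% confidence, in either direction; inactive = the rest.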 Where a SMILES comes first, the peptide text is derived from it. The star is where a group is joined. Boc = CC(C)(C)OC(=O)*
# Experiments:
# [1] = inhibitors of TNFa-induced NFkB p65 translocation, primary screen, imaging, HUVEC, MLSMR starter and 10KST1 sets (AID 438;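 active = inhibition above 20% together with a positive visual image hit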;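 note: compound added about 3h40 before a 20 min TNFalpha stimulation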;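 for inhibition: signal is the nuclear over cytoplasmic p65 intensity ratio per well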); settings: HUVEC TNFa-induced p65 nuclear translocation; cell count: measured here: nuclei count (cytotoxicity indicator), at 2.08 µM; inhibition: at 2 µM, stronger effect = higher value, 0% TNFa-plus-vehicle, 100% no-TNFa wells
# [2] = reduction of polyQ htt aggregates in cells – imaging, exon1htt(103Q)mCFP cells, high-content imaging, primary screen (AID 483;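 active = visual image review flags a hit and inhibition of aggregation exceeds 20%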;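 note: compound exposure lasted 3 days before fixation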;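 for nuclei count: percent of the per-plate median nuclei count of sample wells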); settings: exon1htt(103Q)mCFP cell line, aggregate imaging, at 2 µM; inhibition of aggregation: stronger effect = higher value; nuclei count: measured here: cell count, toxicity
# [3] = endothelial E-selectin expression blockers – imaging, HUVEC, immunofluorescence, MLSMR starter and 10KST1 sets, primary screen (AID 487;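 active = visually confirmed hit in the image check and inhibition above 20%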;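 for inhibition: signal is fraction of cell area covered by stained E-selectin grains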;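 for nuclei count: 100% = median nuclei count of all wells on the same plate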); settings: HUVEC TNFalpha-induced E-selectin immunofluorescence imaging, at 2 µM; inhibition: stronger effect = higher value; nuclei count: measured here: cell number, toxicity
# [4] = molecular target: Voltage-gated potassium channel subunit beta-2 (Rattus norvegicus) (UniProt P62483); test: inhibitors of rat Kvbeta2 reductase activity – biochemical, NADPH fluorescence, primary screen (AID 622;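 active = fluorescence slope higher than the sample average by over 3 SD, cut at about -0.22 in these data, passing the limit was not always enough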;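 note: slope of raw intensity against log time taken from 70 to 1610 s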); settings: recombinant KvBeta, 4-cyanobenzaldehyde reduction, at 10 µM, stronger effect = higher value
# [5] = molecular target: Voltage-gated potassium channel subunit beta-2 (Rattus norvegicus) (UniProt P62483); test: enhancers of rat Kvbeta2 NADPH turnover – biochemical, NADPH fluorescence, primary screen (AID 623;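 active = NADPH fluorescence slope more negative than the mean of all samples by about 3 SD, 99.7% confidence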;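 note: fluorescence intensity change per second fitted from 20 to 320 s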); settings: Recombinant KvBeta, NADPH fluorescence decrease slope, 10 min; at 10 µM; stronger effect = lower value
# [6] = molecular target: Alpha-2C adrenergic receptor (Homo sapiens) (UniProt P18825); test: compounds altering alpha2C-coupled GIRK flux – cell-based, HEK293 alpha2C/GIRK1/2, thallium flux, primary screen (AID 624); settings: thallium flux BTC fluorescence, at 10 µM, actives lie on both sides;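 note: slope of fluorescence ratio to pre-addition baseline per second over 15 to 24 s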
# [7] = blockers of RIG-like receptor reporter activation – cell-based, Sendai virus stimulus, luciferase, 10K MLSCN set, TLR/RLR signaling modifier project, primary screen (AID 602276;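 active = inhibition at or above 50% at 10 µM; inactive = inhibition below 50%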;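 note: firefly luciferase from ISG56 promoter only with Renilla not read in this screen; 0% = Sendai virus plus DMSO and 100% = medium plus DMSO without virus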); settings: HEK293 RL24 IRF3 luciferase reporter, at 10 µM, stronger effect = higher value
# [8] = TLR3 IRF3 reporter activation blockers – cell-based, poly I:C stimulus, luciferase, 10K MLSCN set, primary screen (AID 602277;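 active = inhibition of the reporter signal at or above 50%; inactive = inhibition below 50%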); settings: HEK293-TLR3 RL24 IRF3 luciferase reporter, at 10 µM, stronger effect = higher value
# Sequence of Voltage-gated potassium channel subunit beta-2 (Rattus norvegicus) (P62483 whole entry, looked up): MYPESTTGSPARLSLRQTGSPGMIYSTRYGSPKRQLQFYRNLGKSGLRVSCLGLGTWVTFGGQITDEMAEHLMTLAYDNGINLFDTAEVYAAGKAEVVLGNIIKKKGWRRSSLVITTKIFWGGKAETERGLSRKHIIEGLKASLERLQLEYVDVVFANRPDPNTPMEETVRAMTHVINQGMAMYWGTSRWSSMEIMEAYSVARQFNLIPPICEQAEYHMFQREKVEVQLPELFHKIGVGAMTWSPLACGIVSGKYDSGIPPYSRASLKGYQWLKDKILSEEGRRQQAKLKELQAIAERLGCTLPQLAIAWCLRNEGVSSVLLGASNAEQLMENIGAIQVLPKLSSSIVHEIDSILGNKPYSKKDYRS
# Sequence of Alpha-2C adrenergic receptor (Homo sapiens) (P18825 whole entry, looked up): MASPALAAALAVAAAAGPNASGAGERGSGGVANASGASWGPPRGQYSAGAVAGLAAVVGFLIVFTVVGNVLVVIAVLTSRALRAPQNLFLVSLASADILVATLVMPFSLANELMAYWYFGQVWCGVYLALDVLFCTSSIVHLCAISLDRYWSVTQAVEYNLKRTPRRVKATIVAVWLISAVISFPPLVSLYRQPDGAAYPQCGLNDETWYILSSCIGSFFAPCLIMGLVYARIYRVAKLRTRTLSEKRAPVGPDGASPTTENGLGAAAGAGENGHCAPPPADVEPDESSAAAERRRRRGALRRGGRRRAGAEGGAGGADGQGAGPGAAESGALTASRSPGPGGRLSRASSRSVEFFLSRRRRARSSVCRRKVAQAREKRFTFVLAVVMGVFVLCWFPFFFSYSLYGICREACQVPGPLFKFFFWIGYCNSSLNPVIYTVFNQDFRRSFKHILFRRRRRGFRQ
SMILES,cell count [1],inhibition [1],inhibition of aggregation [2],nuclei count [2] [%],inhibition [3],nuclei count [3] [%],fluorescence slope [4],NADPH fluorescence slope [5],slope [6],inhibition [7],inhibition [8]
CC(=O)c1c(C)oc2ccc(NS(=O)(=O)c3ccc(O)c(C(=O)O)c3)cc12,380,8.9% (inactive),-7.5% (inactive),108,-5.6% (inactive),112,-0.576 (inactive),-2.5e-05 (inactive),0.00663 (inactive),7.79% (inactive),19.3% (inactive)
CC(=O)c1c(C)nn(C(C)CC(=O)O)c1C (centres undefined),784,-12.6% (inactive),5.2% (inactive),114,-27.1% (inactive),99,-0.509 (inactive),-2.6e-05 (inactive),0.00713 (inactive),8.2% (inactive),19.7% (inactive)
CC(C)CC(NC(=O)OC(C)(C)C)C(=O)NC(C(=O)N1CCCC1C(N)=O)C(C)C (stereo not drawn) (Boc-Leu-Val-Pro-NH2; configuration not given here),662,8.7% (inactive),-4% (inactive),100,62.5% (inactive),89.1,-0.485 (inactive),-2.7e-05 (inactive),0.00542 (inactive),4.38% (inactive),20.6% (inactive)
COC1CCCCC1Nc1cccc(SC)c1 (centres undefined),411,0.6% (inactive),-6.7% (inactive),90.9,-65.5% (inactive),120,-0.414 (inactive),-2.4e-05 (inactive),0.0037 (inactive),12.1% (inactive),19.8% (inactive)
CCn1c2ccccc2c2cc(N)ccc21,705,-34.5% (inactive),17.8% (inactive),91.5,-37.7% (inactive),107,-0.458 (inactive),5.8e-06 (inactive),0.00355 (inactive),8.66% (inactive),15.3% (inactive)
Cn1c(C(=O)NCCCN2CCCCCC2)cc2c(=O)n(C)c3ccccc3c21,653,5.5% (inactive),-31.5% (inactive),76.6,-33.1% (inactive),101,-0.639 (inactive),-4.1e-06 (inactive),0.00675 (inactive),72.2% (active),79% (active)
COc1cccc(C2=NOC(C(=O)N3CCc4ccccc4C3)C2)c1 (centres undefined),606,4.7% (inactive),11% (inactive),97.3,10.4% (inactive),107,-0.605 (inactive),-4.1e-05 (inactive),0.00592 (inactive),-5.64% (inactive),-15% (inactive)
CCN1C(=O)Cc2cc(S(=O)(=O)N3CCOCC3)ccc21,675,-2.9% (inactive),-11.1% (inactive),121,-38.7% (inactive),98.4,-0.435 (inactive),2.6e-05 (inactive),0.00585 (inactive),2.07% (inactive),-4.25% (inactive)
C/C=C/CSc1nc2c(c(=O)[nH]c(=O)n2C)n1Cc1ccc(C)cc1,693,-6.9% (inactive),-5% (inactive),116,-43.7% (inactive),112,-0.542 (inactive),-3.9e-05 (inactive),0.0074 (inactive),-3.97% (inactive),18.2% (inactive)
CCc1nnc(NC(=O)c2cc3c(s2)CCCCC3)s1,662,4.4% (inactive),4.1% (inactive),131,-89.1% (inactive),108,-0.406 (inactive),-0.000125 (inactive),0.00621 (inactive),-50.8% (inactive),-103% (inactive)
O=C(c1cc(-c2cccc(O)c2)on1)N1CCN(C(c2ccccc2)c2ccccc2)CC1,787,3.2% (inactive),-5.2% (inactive),96.8,-70.7% (inactive),116,-0.601 (inactive),-3.2e-05 (inactive),0.00689 (inactive),11% (inactive),25.8% (inactive)
Cc1ccccc1C1CC(c2ccccc2)Nc2ncnn21 (centres undefined),561,0% (inactive),-26.3% (inactive),92.1,-47% (inactive),108,-0.528 (inactive),-1.4e-06 (inactive),0.00646 (inactive),3.07% (inactive),15.7% (inactive)
CCCCC(O)(C(NC=O)C(=O)OC)C(F)(F)F (centres undefined),703,-10.7% (inactive),12.7% (inactive),67.6,-10.7% (inactive),113,-0.489 (inactive),9.5e-07 (inactive),0.00464 (inactive),22% (inactive),16% (inactive)
CCN(CC)CCCNS(=O)(=O)c1ccc(OC)cc1,460,0.5% (inactive),-18% (inactive),110,-61.5% (inactive),134,-0.429 (inactive),-0.000105 (inactive),0.00623 (inactive),13.6% (inactive),27.9% (inactive)
